High-throughput results as filed in PubChem.
Sampled rows, rich in hits. Any-hit rate of the full collection: about 1.4%.
MenB inh = blocks the Mycobacterium tuberculosis MenB enzyme; P9WNP5; MenB enzyme assay, absorbance read-out; inhibition, % (test concentration not listed); 100,000 tested, 0.43% active; in the data active = inhibition above about 21%, passing the limit was not always enough
Target sequence (P9WNP5 whole entry, looked up): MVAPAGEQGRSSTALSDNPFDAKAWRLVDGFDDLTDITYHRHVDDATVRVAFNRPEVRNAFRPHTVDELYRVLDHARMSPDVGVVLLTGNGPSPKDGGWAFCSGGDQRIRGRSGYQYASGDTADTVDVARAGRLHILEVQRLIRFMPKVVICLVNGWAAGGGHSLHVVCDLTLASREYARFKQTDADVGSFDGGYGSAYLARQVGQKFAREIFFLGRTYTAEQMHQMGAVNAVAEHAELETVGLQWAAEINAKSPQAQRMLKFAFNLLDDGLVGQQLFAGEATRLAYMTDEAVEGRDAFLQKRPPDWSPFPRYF
PV pol inh = inhibitors of poliovirus RNA polymerase binding and polymerization | P03300 | poliovirus polymerase elongation, fluorescence polarization; active compounds read low | % elongation, % (compound at 16.7 µg/mL) | 150,000 tested, 0.66% active | AID 588519; in the data active = % elongation below about 90%
AID504770 = growth inhibitors of E. coli YBA685 in a screen for V. cholerae RctB (chromosome II replication) inhibitors; E. coli YBA685 rctB-dependent plasmid, OD600 growth, 3 h; active compounds read low; z-score (no concentration beside the values); 130,000 tested, 0.27% active; AID 504770; in the data active = z-score below about -2, passing the limit was not always enough
Mtb MbtI inh = MbtI salicylate synthase inhibition; 100,000 tested, 0.89% active; P9WFX0; inhibition, % (test concentration not listed); AID 493033; purified MbtI enzyme, fluorescence intensity read-out; in the data active = inhibition mostly above about 56%, no sharp cut-off; inactive = mostly below about 77%
Each line names hits and unclear results; the compound was inactive in the other large screens; ! = not confirmed by another sample.

COc1ccccc1-n1nnc(C(=O)N2CCCC2)c1N	MenB inh 31
N#Cc1cc2c(nc1SCC(=O)N1CCOCC1)CCC2	none
O=C1CN(/N=C/c2ccc([N+](=O)[O-])o2)C(=O)N1	AID504770 -2.3
CCCSc1nc2ccc(S(=O)(=O)N3CCOCC3)cc2[nH]1	PV pol inh 64, Mtb MbtI inh 93
Cc1ccc(C2CC(c3cccs3)=NN2C(=O)CSc2nnc(CNC(=O)c3ccco3)n2-c2ccccc2)cc1 (stereo unspecified)	none
O=C(CSc1nc2ccccc2[nH]1)Nc1ccccc1	none (no result: MenB inh, PV pol inh, Mtb MbtI inh)
CCc1ccc(NC(=O)Cn2ncc3c(=O)oc4ccccc4c32)cc1	none
Nn1c(CCC2CCCCC2)n[nH]c1=S	PV pol inh 81, Mtb MbtI inh 86
COc1cc(CNC(C)(C)C)ccc1OCC(=O)NC(C)(C)C	none
O=C1NC(=S)NC(=O)C1=C/C=C/c1ccco1	PV pol inh 72
Clc1ccc(NCCC2=CCCCC2)nn1	MenB inh 34
Cc1cc(C(=O)CSc2nnc(CN3CCCC3)o2)c(C)n1CCC(C)C	none
CCCOc1ccc(/C=C/C(=O)Nc2sc(C)c(C)c2C(=O)OCC)cc1OC	PV pol inh 73 (no result: MenB inh, AID504770, Mtb MbtI inh)
COc1ccc2[nH]c(=O)c(CN(CCO)S(=O)(=O)c3ccc(Cl)c(C(F)(F)F)c3)cc2c1	MenB inh 32.5
CNc1nnc(Sc2nnc(NC)s2)s1	Mtb MbtI inh 90
O=C1CC(CSc2ccc(Cl)cc2)=NN1c1nc2ccccc2s1	none
CCOc1ccc(NC2=CC(=O)CCC2)cc1	none
Cc1nc(C(F)(F)F)ccc1C(=O)Oc1ccccc1N1CCOCC1	none (no result: MenB inh, PV pol inh, Mtb MbtI inh)
CC1CN(C(=O)Nc2ccc(F)cc2)c2ccccc2S1 (stereo unspecified)	none
COCCN=Cc1c(NCCOC)nc2ccccn2c1=O	none
CN(C)C(=O)CSc1nc2cc(S(=O)(=O)N3CCOCC3)ccc2o1	PV pol inh 81, Mtb MbtI inh 87
CC1CCN(C(=S)c2ccc(O)cc2)CC1	Mtb MbtI inh 99
Oc1ccc(C(=S)N2CCN(c3cccc(Cl)c3)CC2)cc1	Mtb MbtI inh 59
Cc1ccc(CNCCN2CCOCC2)o1	none (no result: Mtb MbtI inh)
Nc1cc(-c2ccccc2)c2ccccc2n1	AID504770 -2.2 (no result: Mtb MbtI inh)
CCOc1cccc(CNCCN2CCOCC2)c1	none
CCn1c(NCc2ccccc2)nc2ccccc21	MenB inh 38.1
C/C(=N\NC(=S)NC1CCCCC1)c1ccc(O)cc1	Mtb MbtI inh 90
N#Cc1cc2c(cc1N)OCO2	none
COC(=O)/C=C1/N/C(=N/c2nc3cc(C)ccc3o2)NC1=O	none
C1CCN(c2nc(N3CCCC3)nc(N3CCNCC3)n2)C1	MenB inh 32.8
Oc1cc(Cl)c(Cl)cc1O	AID504770 -3.5, Mtb MbtI inh 102
O=C(c1cc(-c2ccccc2)n[nH]1)N1CC=C(c2ccccc2)CC1	none
CC1CC(C)(C)NC(=S)N1CCCC(=O)N1CCN(c2ccccc2)CC1 (stereo unspecified)	none (no result: MenB inh, PV pol inh, AID504770)
CC(C)Cc1nn2c(=O)cc(COC(=O)c3ccc4c(c3)OCO4)nc2s1	PV pol inh 73 (no result: MenB inh, AID504770, Mtb MbtI inh)
COc1cccc(N(Cc2nnc3n2CCCCC3)C(=O)Nc2ccccc2)c1	none (no result: MenB inh, AID504770, Mtb MbtI inh)
CCc1ccccc1Nc1nc(-c2c(C)nc3sccn23)cs1	none
COC(=O)Nc1sc(C)cc1C(=O)OC	none
COc1ccc(-c2noc(CNC(=O)C34CC5CC(CC(C5)C3)C4)n2)cc1	none
CCCNC(=O)c1ccccc1NC(=O)c1ccco1	none (no result: Mtb MbtI inh)
COc1cccc(OC)c1C(=O)Nc1nnc(CC(C)(C)C)s1	PV pol inh 71 (no result: Mtb MbtI inh)
O=C(Nc1ccccc1)N(Cc1nnc2n1CCCCC2)c1ccc(I)cc1	PV pol inh 90 (no result: Mtb MbtI inh)
Cc1cc(C(=O)COC(=O)c2ccc3c(c2)NC(=O)CS3)c(C)n1Cc1cccs1	none
CCCc1cc(=O)oc2cc(O)cc(O)c12	none (no result: MenB inh, PV pol inh, Mtb MbtI inh)
CS(=O)(=O)Cc1cccc(C(=O)Oc2ccccc2C#N)c1	none
CC(=O)c1c(CC(=O)O)[nH]n(-c2nc3ccccc3s2)c1=O	Mtb MbtI inh 59.7
Nc1ccc2c(c1)ncn2C1CCCCC1	PV pol inh 85
c1csc(-c2csc3ncnc(NC4CCCC4)c23)c1	none
c1ccc(-c2nnc(SCCN3CCOCC3)o2)cc1	MenB inh 26
Cc1ccc(-c2ccnc(-c3ccc(O)cc3)n2)cc1	none (no result: MenB inh, PV pol inh, Mtb MbtI inh)
Cc1cc(C(=O)Cn2cnc3ccsc3c2=O)c(C)n1CCc1ccc(F)cc1	none
CC(=O)[O][Hg][c]1ccccc1	AID504770 -5.2
COc1ccc(-c2nn[nH]n2)cc1	MenB inh 39
O=C1c2ccccc2C(=O)N1CCCc1nn2c(-c3cccnc3)nnc2s1	Mtb MbtI inh 64
CC(C)Cc1nnc(NS(C)(=O)=O)s1	Mtb MbtI inh 94.6
CCc1ccc(S(=O)(=O)c2nnn3c2nc(NCc2ccccc2)c2cc(Cl)ccc23)cc1	none (no result: MenB inh, AID504770, Mtb MbtI inh)
c1ccc(-c2csc(NC3CCCCC3)n2)cc1	PV pol inh 84.0
Cc1nc2ccccc2c(=O)n1CC(C)C	none
Cc1cc(=O)oc2cc(OCC(O)CN(C)C3CCCCC3)ccc12 (stereo unspecified)	none
N#Cc1c(Sc2ccccc2)nc2sccn12	none (no result: MenB inh, PV pol inh, Mtb MbtI inh)
O=S(=O)(Cc1ccccc1)NCc1csc(-c2cccs2)n1	none (no result: MenB inh, PV pol inh, Mtb MbtI inh)
CN(C(=O)COC(=O)c1ccc(Br)o1)c1ccccc1	none (no result: MenB inh)
COc1ccc(-c2ccnc(SC)n2)cc1	none (no result: MenB inh, PV pol inh, Mtb MbtI inh)
CCOC(=O)N1CCC(NC(=O)CNC(=O)c2ccco2)CC1	AID504770 -2.7 (no result: MenB inh, PV pol inh)
COc1cc(C)ccc1OCC(=O)NC(C)C	none
N#CC(C#N)=NNc1ccc(SC(F)F)cc1	AID504770 -3.35
CC1=C/C(=N\Nc2ccccc2Cl)CC1	Mtb MbtI inh 72.2
CC(C)Cn1c(SCc2nnc(-c3cccs3)o2)nc(O)cc1=O	PV pol inh 83
O=C1CNC(=O)c2c(nc3n2CCC3)N1	MenB inh 34
O=C(O)c1ccccc1-c1ccc(-c2cc(C(=O)O)c3cc(F)ccc3n2)o1	AID504770 -2.7
Cc1ccc(S(=O)(=O)c2nc(-c3ccccc3)oc2NCc2ccc3c(c2)OCO3)cc1	none
O=C(O)CCC(=O)N1CCNC(=O)C1	none (no result: Mtb MbtI inh)
Cn1c(C2CCCCC2)nc2ccccc21	MenB inh 28
S=c1[nH]c2ccccc2n1CCc1ccccc1	PV pol inh 67, Mtb MbtI inh 81
O=C(CCCn1sc2ccccc2c1=O)NCCC1=CCCCC1	Mtb MbtI inh 94
N#CC1(N2CCNCC2)CCCCC1	none
O=C1OC2C(C(=O)O)Sc3c(sc(=O)n3-c3ccccc3)C2c2cc(Br)ccc21 (stereo unspecified)	MenB inh 39
Cc1cccc(-c2nc3s/c(=C\C4=Cc5ccccc5OC4)c(=O)n3n2)c1	none
CCc1cc(C(=O)O)c(NC(=O)c2ccc(Br)cc2)s1	none (no result: MenB inh)
CN(C)S(=O)(=O)c1ccc(S(=O)(=O)N2CCN(C=O)CC2)cc1	MenB inh 31
O=S1(=O)CCC(NC(=S)SCCOc2ccccc2)C1 (stereo unspecified)	AID504770 -3 (no result: MenB inh, PV pol inh, Mtb MbtI inh)
Cn1nc(-c2ccc(F)cc2)nc2c(=O)n(C)c(=O)nc1-2	PV pol inh 36
